SMILES strings stand for the structures. Inconclusive results are not listed. The source made the active and inactive calls. The calls were made as follows: active = hit-call score of the fitted dose curve at least 0.9, where 1 is the maximum; inconclusive = response in the unintended direction; inactive = score below 0.9.

This test can be described thus: ATG_M_06_XSP2: Attagene TRANS-FACTORIAL Multi-Species (XSP2) HepG2 Assay for M06 Transcription Factor (Internal Marker) (AID 2283811).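 Also: hits are increases in signal above the DMSO baseline.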 Here is the method:
ATG_XSP2_multi-species_TRANS is a cell-based, multiplexed assay created by modifying the existing Attagene TRANS-FACTORIAL system to include a panel of nuclear receptors from some or all the following species: human (Homo sapiens), mouse (Mus musculus), frog (Xenopus laevis), zebrafish (Danio rerio), chicken (Gallus gallus), and turtle (Chrysemys picta). The ECOTOX-FACTORIAL format uses HepG2, a human liver cell line, with measurements taken at 24 hours after chemical dosing in a 24-well plate. Xsp2 included 3 nM 6-alpha-fluorotestosterone and 1.5 nM norgestrel to stimulate the androgen receptor.ATG_M_06_XSP2 is one of 29 assay components measured or calculated from the ATG_XSP2_multi-species_TRANS assay. It is designed to make measurements of mRNA induction, a form of inducible reporter, as detected with fluorescence intensity signals by Reverse transcription polymerase chain reaction (RT-PCR) and Capillary electrophoresis technology.This assay endpoint, ATG_M_06_XSP2, was analyzed in the positive analysis fitting direction relative to DMSO as the negative control and baseline of activity. Using a type of inducible reporter, measures of mRNA for gain-of-signal activity can be used to understand the background control at the transcription factor-level as they relate to the gene. Furthermore, this assay endpoint can be referred to as a secondary readout, because this assay has produced multiple assay endpoints where this one serves a background control function. To generalize the intended target to other relatable targets, this assay endpoint is annotated to the background measurement intended target family, where the subfamily is internal marker.
Human liver HepG2 cells are transiently transfected with multiple reporter transcription units (MRTUs) in 6-well plates using FuGene 6 reagent (Roche; 3 ml FuGene/1 mg DNA). The MRTU constructs are regulated by a cis-regulating element (promoter). […] A major difference between the CIS and TRANS system is that in CIS activities of endogenous TFs are measured, whereas the TRANS assay evaluates changes in activities of exogenous, chimeric NR-Gal4 proteins. […] At the end of 24 hour incubation, total RNA was isolated using TriZol reagent (Invitrogen). The isolated RNA is then reverse-transcribed using oligo(dT) primer and Mo-MLV reverse transcriptase (Invitrogen) with DNAse I (Ambion) treatment for 30 min. The one-tenth of the produced cDNA was amplified by PCR using Taq DNA polymerase (Invitrogen) and two reporter sequence-specific primers. The PCR products were fluorescently labeled by primer extension with 6-arboxyfluorescein (6-FAM) 5'-labeled reporter sequence-specific primer (2 min at 95 C, 20 s at 68 C and 10 min at 72 C) and these products were digested with 5U of HpaI (New England Biolabs) for 2h at 37 C. The fragments were purified using Qiaquick PCR columns (Qiagen), analyzed on an ABI 3130xL genetic analyzer (Applied Biosystems) with peak positions identified by using a set of X-rhodamine (ROX)-labeled MapMarker1000 molecular weight standards (BioVentures). The raw capillary electrophoresis data was processed using Attagraph software (Attagene).
As for `CCC(C)c1ccc(O)cc1` (stereo not given), the molecule was classed as inactive.

Take `Clc1ccc(C(c2ccc(Cl)cc2)C(Cl)(Cl)Cl)cc1`: the molecule was called inactive.

As to `CCCCOC(=O)c1ccccc1C(=O)OCc1ccccc1`, the outcome was inactive.

`O=[N+]([O-])c1ccc(Oc2ccc(Cl)cc2Cl)cc1`: the molecule was called inactive.

As for `Clc1ccc(C(c2ccc(Cl)cc2)C(Cl)Cl)cc1`, the result was inactive.

As for `CC(C)(C)C(O)(CCc1ccc(Cl)cc1)Cn1cncn1` (stereo not given), the outcome was inactive.

In the case of `c1ccc2c(c1)-c1cccc3cccc-2c13`, the call was inactive.

Consider `CCC[CH2][Sn]([Cl])([CH2]CCC)[CH2]CCC`, for which the molecule was called inactive.

Consider `Oc1ccc2ccc3cccc4ccc1c2c34`, for which the result was inactive.

In the case of `C[C@]12C=CC3=C4CCC(=O)C=C4CC[C@H]3[C@@H]1CC[C@@H]2O`, the outcome was inactive.

For the origin of these results see PubChem BioAssay (EPA / NIEHS).
